KB-3-1 tox: kills parental KB-3-1 adenocarcinoma cells | KB-3-1 viability, CellTiter-Glo ATP luminescence, 72 h | Potency, µM (top dose mostly 46.1 µM), most hits filed as cytotoxic | 1.4% of 400,000 active | AID 1347075; also: nearly all actives have a fitted effect of over 60% in size
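Screening of KB-3-1 cells (DMEM, 10% FBS, phenol-red free) ran from lowest to highest compound concentration; after 72 h at 37 °C viability was read luminescently and curves fitted.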
HT1080-NT tox: kills 2HG-producing HT-1080-NT fibrosarcoma cells; 1.6% of 360,000 active; Potency, µM (doses to about 46.1 µM), usual class: cytotoxic; HT-1080-NT fibrosarcoma viability, CellTiter-Glo ATP luminescence, 48 h;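 also: NT is the 2HG producing partner of a matched IDH1 knockdown line; nearly all actives have a fitted effect of over 55% in size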
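Read-out is CellTiter-Glo luminescence after 10 minutes at room temperature, following 48 hours' compound treatment of HT-1080-NT cells (750 cells/well, RPMI, 5% FBS, 37 degrees C).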
KB-V1 cytotox: kills drug-selected multidrug resistant KB-V1 cells; KB-V1 MDR cells viability, CellTiter-Glo, 72 h; Potency, µM (doses to about 46.1 µM), usual class: cytotoxic; 3.4% of 400,000 active; also: nearly all actives have a fitted effect of over 60% in size
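KB-V1, DMEM (no phenol red) + 10% FBS; cpd pin-transferred, titration series; 72 h, 37 degrees C; CellTiter-Glo, luminescence. Data normalized, curve-fit.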
SW480 rereplic: induces DNA re-replication in SW480 colon adenocarcinoma cells | Potency, µM (series often up to 46.1 µM), hits mostly activators | SW480 DNA re-replication, Hoechst DNA content imaging, 48 h | AID 624297 | 1.8% of 340,000 active; also: nearly all actives have a fitted effect of over 55% in size
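Readout is total intensity of Hoechst-stained nuclei, excited at 405 nm and collected at 500-530 nm. Compound treatment lasted 48 hr at 37 C in 5% CO2 before staining.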
HT1080 IDH1KD tx: toxicity to HT-1080 IDH1 knockdown cells (counter line); HT-1080 IDH1 knockdown viability, ATP luminescence, 48 h; 2% of 360,000 active; Potency, µM (doses to about 46.1 µM), most hits filed as cytotoxic; AID 686971
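After a 2 h attachment period, IDH1KD HT-1080 cells took pin-transferred compound for 48 h at 37 °C; ATP-based luminescence after 10 min room-temperature reagent incubation reported viability.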
MCF10A rereplic: inducers of DNA re-replication in MCF 10A breast cells. Potency, µM (top dose mostly 46.1 µM), usual class: activators. MCF 10A DNA re-replication, Hoechst nuclear intensity, 48 h. 2.9% of 350,000 active; also: nearly all actives have a fitted effect of over 50% in size
Hits are given with their value; . = inactive; ? = inconclusive; / = no result given; ! = not active in a repeat. Rows were chosen to be rich in hits. Some 7.9% of all compounds tested hit in one or more screens of this group. Calls follow the shape of the dose curve; as a rule, active = well fitted curve in the direction sought with a large enough effect; inconclusive = small, poorly fitted or top-dose-only effect, or another doubt; inactive = no such curve, though single readings can be large; an effect the other way counts as inactive or inconclusive.

SMILES	KB-3-1 tox	HT1080-NT tox	KB-V1 cytotox	SW480 rereplic	HT1080 IDH1KD tx	MCF10A rereplic
O=C(NCC1CCCCC1)C1CCCN(C(=O)NC2CCCCC2)C1 (centres undefined)	?	?	4.11µM	.	.	.
CN(C(=O)COC(=O)c1c2c(nc3ccccc13)/C(=C/c1cccc([N+](=O)[O-])c1)CCC2)C1CCS(=O)(=O)C1 (centres undefined)	5.8µM	?	?	.	5.8µM	?
CCCCCCN1C[C@H](O)[C@@H](n2cc(-c3ccc(F)cc3)nn2)C[C@@H]1c1ccc(Cl)cc1	18µM	.	?	/	.	/
CN=C(NC(=O)Nc1c(C)cccc1C)NC(=O)Nc1c(C)cccc1C	.	.	.	.	.	.
CC(=O)c1ccc(N2CCN(c3ccc(C(F)(F)F)cn3)CC2)cc1	?	.	7.3µM	.	.	.
COc1ccc(-c2nc(-c3cccc(C)c3)nc(N3CCN(C)CC3)c2C#N)cc1	5.8µM	.	4.61µM	?	.	?
CCOc1ccccc1N1CC(c2nc3ccccc3n2CCOc2ccc(OC)cc2)CC1=O (centres undefined)	.	/	5.8µM	/	/	/
CC(C)n1cnc2c(NCc3ccccc3)cc(N[C@H](C)CO)cc21	?	23µM	.	0.65µM	23µM	?
COc1ccc(/C=N/NC(=O)c2nc(-c3ccccc3)n(-c3ccccc3)n2)cc1	.	.	.	.	.	.
COc1ccc(N2CCN(Cc3nc4c(c(=O)n(C)c(=O)n4C)n3C(C)C)CC2)cc1	16µM	/	.	/	/	/
CCN1CCS/C1=C\C=C\C1=[N+](CC)CCS1	.	4.6µM	.	.	5.2µM	?
COc1ccc(SC[C@H](C)CN2CC[C@H](C(C)(C)C)CCC2=O)cc1	?	.	15µM!	.	.	?
CCc1nc(N2CCCC(C)C2)c2oc3ccccc3c2n1 (centres undefined)	?	?	5.2µM	.	?	?
COc1cccc(C2C3=C(N=c4s/c(=C\c5cccc(O)c5)c(=O)n42)c2ccccc2CC3)c1OC (centres undefined)	?	.	16µM	?	?	.
COc1ccccc1NC(=O)CSCc1cc(=O)c2cccc(Cl)c2[nH]1	.	/	.	/	/	/
Cc1ccc(CNC(=O)Cn2nc(N3CCN(c4ccccc4)CC3)ccc2=O)cc1	.	/	?	/	/	/
O=C(NCc1ccccc1)c1cc2ccccc2o1	.	.	?	.	.	.
COc1ccc(S(=O)(=O)N(C)CC(=O)Nc2ccccc2C(F)(F)F)cc1	.	.	.	.	.	.
CCC(C)n1ncn(-c2ccc(N3CCN(c4ccc(O)cc4)CC3)cc2)c1=O (centres undefined)	1.46µM	?	.	.	?	?
N#Cc1ccc(/C=C/C(=O)c2cccnc2)cc1	.	?	?	.	?	7.3µM
O=C(Nc1cc(C(=O)N2CCCC2)ccc1N1CCCC1)c1ccccc1F	.	.	3.7µM	.	.	.
COc1cccc(NC(=O)CN(C)C(=O)Cc2ccc3c(c2)OCCO3)c1	.	.	?	.	.	.
CCN(CC)S(=O)(=O)c1ccc(N/N=C/c2cccnc2)nc1	.	.	?	.	.	.
COc1ccc(N2CCN(C(=O)CCNS(=O)(=O)c3ccc(C)cc3)CC2)cc1	.	.	.	.	.	.
O=C(CCCN=C1NS(=O)(=O)c2ccccc21)OCC(=O)c1ccccc1Cl	.	.	.	.	.	3.7µM
SMILES	KB-3-1 tox	HT1080-NT tox	KB-V1 cytotox	SW480 rereplic	HT1080 IDH1KD tx	MCF10A rereplic
CCn1ncc(C2=NOC(C(=O)Nc3c(C)n(C)n(-c4ccccc4)c3=O)C2)c1C (centres undefined)	.	.	.	.	.	.
CCCn1c(=N)c(C(=O)NCc2ccc3c(c2)OCO3)cc2c(=O)n3cccc(C)c3nc21	.	.	.	.	.	.
COc1ccc2nc(N=NC3=C(O)CC(C)(C)CC3=O)sc2c1	?	.	.	2.1µM	?	.
Cc1nn(-c2ccccc2)c(N)c1N=Nc1ccc2ccccc2c1	?	.	.	.	.	.
CSC1=NC2(CCN(C(=O)NC3CCCCC3)CC2)N=C1c1ccc(C)c(C)c1	.	/	.	/	/	/
Nc1[nH]c(=O)[nH]c(=O)c1N=Cc1ccccc1	.	.	?	.	?	.
COc1cccc(-n2nnnc2S(C)(=O)=O)c1	?	?	?	?	7.3µM	4.6µM
C=CCN(CC=C)C(=S)NC(=O)c1ccc(-c2ccccc2)cc1	?	.	5.8µM	.	.	?
COc1ccc(OC)c(-c2nnc(NC(=O)Nc3ccc4ccccc4c3)s2)c1	.	/	.	/	/	/
COc1ccc(/C=C2\Sc3ccc(C(=O)N4CCOCC4)cc3N(C)C2=O)cc1	.	.	.	.	.	?
CCn1cc(C(=O)NCCc2ccc(Cl)cc2)c(=O)c2cc(S(=O)(=O)N3CCC(C)CC3)ccc21	.	/	.	/	/	/
CC(C)(C)c1ccc(C(=O)Nc2ccc(S(=O)(=O)Nc3cnc4ccccc4n3)cc2)cc1	.	?	.	.	?	?
Cc1c(C(=O)N2CCN(c3ccc(C(F)(F)F)cn3)CC2)oc2ccccc12	.	.	.	.	.	23µM
COc1ccc2cc(-c3csc(-c4cccnc4)n3)ccc2c1	.	.	.	.	.	15µM
COc1ccc(COC(=O)c2cc([N+](=O)[O-])ccc2N2CCOCC2)cc1F	0.13µM	0.0058µM	0.073µM	?	0.0052µM	.
Cc1ccc(Cc2c(-c3ccc(F)cc3)nc3c(Cl)cc(C(F)(F)F)cn23)cc1	?	.	.	/	.	/
FC(F)(F)c1cc(Cl)c2nc(-c3ccc(Cl)cc3)c(Cc3ccsc3)n2c1	11.6µM	.	.	/	.	/
Oc1ccccc1-c1cc(-c2ccc(F)cc2)n[nH]1	?	?	?	.	18µM	?
COc1cc(C(=O)Nc2cccc(S(=O)(=O)N3CCCC3)c2)cc(OC)c1C	?	.	23µM	.	.	?
CC(C(=O)Nc1cccc([N+](=O)[O-])c1)N1CCN(C/C=C/c2ccccc2)CC1 (centres undefined)	.	.	3.66µM	.	.	.
CCCCCCCCN=C1NC(=O)CS1	?	.	13µM	.	.	.
CCOC(=O)N1CCN(C(=O)c2ccccc2-c2ccccc2)CC1	4.6µM	10µM	4.6µM	10µM	7.3µM	8.2µM
Fc1cc(Br)ccc1NC(=S)Nc1ccccc1	?	.	14.6µM	.	.	?
COc1ccc(-c2cc(NC=O)c3ncc(-c4cccc(C(=O)NCCN(C)C)c4)n3c2)c(OC)c1	.	18.4µM	.	/	23.1µM	/
CCOC(=O)c1[nH]c(C)c(C(=O)N2CCN(c3cccc(Cl)c3)CC2)c1C	.	.	13µM	.	?	.
CC(=O)NC1C(=O)N(Cc2ccccc2)c2ccc(Br)cc21 (centres undefined)	.	.	?	.	.	.
